A selection: hits, their analogues and other compounds. The true share with any hit is near 19%.
TDP1 cell CPT: DT40-hTDP1 cell growth loss with CPT. chicken DT40 Tdp1-/-;hTDP1 cells + 20 nM CPT, ATP luminescence, 48 h. Potency, µM (series often up to 46.2 µM), actives largely listed as inhibitors. 12% of 420,000 active. AID 686979; also: nearly all actives have a fitted effect of over 55% in size
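Cell growth measured by CellTiter-Glo luminescence after a minimum 48 h, 37 C compound exposure with 20 nM CPT in Tdp1-knockout DT40 cells stably expressing hTDP1, seeded 400/well; qHTS titration format.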
RORgamma inh: inhibitors of mouse ROR gamma transcriptional activity. AID 2551. Drosophila S2 Gal4-RORgamma UAS-luciferase reporter, 20 h. 5.4% of 310,000 active. Potency, µM (top dose mostly 53.6 µM), most hits filed as inhibitors; also: nearly all actives have a fitted effect of over 60% in size
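A Gal4/UAS one-hybrid system in insect cells: metallothionein-promoter Gal4–ROR gamma fusion plus Photinus luciferase reporter. Copper sulfate 700 uM final, 20 hr ambient incubation, luminescent detection after 10 min with reagent.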
DT40 TDP1 no CPT: qHTS for Inhibitors of human tyrosyl-DNA phosphodiesterase 1 (TDP1): qHTS in cells in absence of CPT; DT40 Tdp1-/- hTDP1 cells, no CPT, ATP luminescence, 48 h; Potency, µM (series often up to 46.2 µM), usual class: inhibitors; 15% of 420,000 active; AID 686978, 2013; also: nearly all actives have a fitted effect of over 55% in size
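Stably hTDP1-transfected Tdp1-null chicken DT40 cells were treated with library compounds minus camptothecin and grown for at least 48 hr at 37 °C, after which cellular ATP was quantified by luminescence.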
TDP1 inh: TDP1 (human) enzyme inhibition | recombinant TDP1, AlphaScreen DNA substrate cleavage | AID 485290 | Q9NUW8 | Potency, µM (titrated, usually from 130 µM), actives largely listed as inhibitors | 0.28% of 350,000 active; also: nearly all actives have a fitted effect of over 40% in size
Target sequence (Q9NUW8 whole entry, looked up): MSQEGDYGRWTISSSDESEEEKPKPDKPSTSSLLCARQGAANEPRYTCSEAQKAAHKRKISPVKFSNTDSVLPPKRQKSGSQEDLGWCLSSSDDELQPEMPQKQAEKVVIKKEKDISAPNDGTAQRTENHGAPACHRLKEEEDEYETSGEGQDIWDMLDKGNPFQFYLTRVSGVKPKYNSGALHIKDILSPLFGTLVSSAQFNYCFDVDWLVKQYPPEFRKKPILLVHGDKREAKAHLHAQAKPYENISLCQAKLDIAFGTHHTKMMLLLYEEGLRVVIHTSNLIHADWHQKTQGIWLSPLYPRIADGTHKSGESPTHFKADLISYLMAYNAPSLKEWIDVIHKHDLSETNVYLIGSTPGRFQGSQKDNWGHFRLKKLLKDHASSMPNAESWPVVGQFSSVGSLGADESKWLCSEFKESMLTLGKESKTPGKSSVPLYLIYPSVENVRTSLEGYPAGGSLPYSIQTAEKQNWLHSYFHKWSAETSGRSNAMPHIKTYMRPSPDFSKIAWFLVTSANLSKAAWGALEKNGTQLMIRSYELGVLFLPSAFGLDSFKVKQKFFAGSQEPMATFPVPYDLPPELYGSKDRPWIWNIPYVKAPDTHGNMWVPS
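AlphaScreen read-out: signal falls as enzyme removes the 3' tyrosine-FITC from a 5'-biotinylated DNA oligo (15 nM, 5 min, RT). Enzyme was E. coli-made recombinant Tdp1 at 1 nM, exposed to compound for 15 min beforehand; beads 10 ug/ml, 10 min.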
VP16 counter: Gal4-VP16 reporter inhibition counter-screen | Potency, µM (top dose mostly 53.6 µM), actives largely listed as inhibitors | AID 2546 | Drosophila S2 Gal4-VP16 UAS-luciferase, luminescence, 20 h | 3.5% of 310,000 active;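 also: Gal4-VP16 expression switched on by copper sulfate through the metallothionein promoter; nearly all actives have a fitted effect of over 50% in size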
Each line names hits and unclear results; the compound was inactive in the other large screens. Calls follow the shape of the dose curve; as a rule, active = well fitted curve in the direction sought with a large enough effect; inconclusive = small, poorly fitted or top-dose-only effect, or another doubt; inactive = no such curve, though single readings can be large; an effect the other way counts as inactive or inconclusive.

CC1CCCC(C)N1C(=O)Cc1ccccc1 (centres undefined)	none
COc1ccc(-c2coc3c(C(=O)Nc4cccc(NS(C)(=O)=O)c4)cccc23)c(C)c1	TDP1 cell CPT inconclusive, DT40 TDP1 no CPT 20.6µM (no result: RORgamma inh, TDP1 inh, VP16 counter)
Cc1ccc(CNc2ncnc3nc[nH]c23)cc1	TDP1 cell CPT inconclusive, DT40 TDP1 no CPT inconclusive (no result: RORgamma inh, VP16 counter)
CC(C)CNS(=O)(=O)c1ccc(CCC(=O)N2CCCC2)cc1	none
COc1ccccc1C(=O)N1CCN(C(=O)Cc2ccccc2)CC1	none
Cc1ccc2cc(CN(Cc3ccccc3)Cc3nnnn3C3CCCC3)c(=O)[nH]c2c1	TDP1 cell CPT 18.4µM, DT40 TDP1 no CPT 12.6µM
Cc1cc(C)cc(OCCCOc2cccc3cccnc23)c1	TDP1 cell CPT 29.1µM, RORgamma inh inconclusive, DT40 TDP1 no CPT 16.4µM, VP16 counter inconclusive
O=C(CN1CCN(c2ccc(F)cc2)CC1)Nc1nnc(-c2ccccc2)s1	none
CN(C)c1ccc(N=C/C=C2/N(C)c3ccccc3C2(C)C)cc1	TDP1 cell CPT 7.3µM, DT40 TDP1 no CPT 5.2µM, VP16 counter inconclusive
CCCC(=O)Nc1nc2ccc(NC(=O)c3ccc(Br)o3)cc2s1	TDP1 cell CPT inconclusive, DT40 TDP1 no CPT 23.1µM, VP16 counter inconclusive
CC(=O)Nc1ccc(S(=O)(=O)NCc2cccnc2)cc1	TDP1 cell CPT 3.3µM, DT40 TDP1 no CPT inconclusive
O=C(COc1ccccc1)Nc1cc(S(=O)(=O)N2CCOCC2)ccc1N1CCCC1	none (no result: RORgamma inh, VP16 counter)
CN(Cc1ccccc1)C(=O)c1ccc(Nc2nc(C(N)Cc3ccc(C(F)(F)F)cc3)cs2)nc1 (centres undefined)	TDP1 cell CPT 11.6µM, DT40 TDP1 no CPT 11.6µM (no result: RORgamma inh, TDP1 inh, VP16 counter)
Cc1cc(C)cc(Cn2c3ccc(NC(=S)NC4CCCCC4)cc3c(=O)n2C)c1	TDP1 cell CPT 23µM, DT40 TDP1 no CPT inconclusive (no result: RORgamma inh, TDP1 inh, VP16 counter)
C=C(C)c1cccc(C(C)(C)NC(=O)N2CCCC(C)C2)c1 (centres undefined)	TDP1 cell CPT 23.1µM, DT40 TDP1 no CPT inconclusive
COc1cccc(/C=N/n2c(-c3cc(C)[nH]n3)n[nH]c2=S)c1	DT40 TDP1 no CPT inconclusive
O=C(CN(C(=O)c1csnn1)c1cccc(C(F)(F)F)c1)NCc1ccc(F)cc1	RORgamma inh inconclusive
O=C(Nc1ccnn1C1CCN(C(=O)Cc2ccccc2F)CC1)C1CC1	none
Cc1cc(Cl)c2cc3ccccc3cc2n1	TDP1 cell CPT inconclusive, DT40 TDP1 no CPT inconclusive
CCN(Cc1ccccc1)C(=O)Cn1c(C(C)O)nc2ccccc21 (centres undefined)	none
Cc1ccc(S(=O)(=O)N(Cc2ccccc2)c2ccccc2C(=O)Nc2ccccc2C(=O)NCc2ccco2)cc1	TDP1 cell CPT 23µM, DT40 TDP1 no CPT inconclusive
CCCCCc1c(-c2ccc(F)cc2)ncn1CCc1ccccc1OC	TDP1 cell CPT 9.2µM, DT40 TDP1 no CPT 18.4µM (no result: RORgamma inh, TDP1 inh, VP16 counter)
COc1ccc2c(=O)cc(C(F)(F)C(F)(F)F)oc2c1	none
CCn1cc(C(=O)NCCC(C)C)c(=O)c2cc(F)c(N3CCN(C(=O)c4ccco4)CC3)cc21	TDP1 cell CPT 16.4µM, DT40 TDP1 no CPT 18.4µM
COc1ncccc1C(=O)Nc1c(-c2ccccc2)[nH][nH]c1=O	none (no result: RORgamma inh, TDP1 inh, VP16 counter)
Clc1ccc(-c2nc3ccccc3nc2-c2ccccc2)cc1	TDP1 cell CPT inconclusive, DT40 TDP1 no CPT 21µM
CCCCCCCCNc1ncnc2ccccc12	TDP1 cell CPT 0.291µM, RORgamma inh 2.24µM, DT40 TDP1 no CPT 0.259µM, VP16 counter 0.355µM
CC(C)CC(=O)NC(Nc1ccc([N+](=O)[O-])cc1)C(Cl)(Cl)Cl (centres undefined)	TDP1 cell CPT 18µM, RORgamma inh inconclusive, DT40 TDP1 no CPT 23µM
CN(Cc1ccccc1)C(=O)c1cccnc1	none (no result: TDP1 inh)
CC(O)CNCCCOc1cccc(Oc2ccccc2)c1 (centres undefined)	TDP1 cell CPT 16µM, DT40 TDP1 no CPT 16µM (no result: TDP1 inh)
CCOC(=O)c1cc2sccc2n1CC(=O)N1CCc2ccccc21	TDP1 cell CPT 4.61µM, DT40 TDP1 no CPT 11.6µM
